SKKanGAS inh: SKKanGAS growth inhibition. inhibition, % at 7.5 µM. S. pyogenes SKKanGAS, kanamycin growth, BacTiter-Glo, 6 h. AID 1662. 300,000 tested, 1.3% active;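 active = mean replicate score, as percent of positive control median, at least 50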;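 note: strain carries kanamycin resistance gene driven by streptokinase promoter and grows in 40 µg/ml kanamycin; loss of luminescence reflects streptokinase promoter inhibition or plain growth inhibition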
TIM10 inh: TIM10 yeast growth inhibition | 330,000 tested, 1.4% active | AID 463195 | inhibition, % at 10 µM | S. cerevisiae TIM10 strain growth, BacTiter-Glo luminescence, 24 h;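 active = inhibition of 40% or more at the single tested concentration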;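 note: wild-type TIM10 isogenic control strain grown at permissive 25 °C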
tim23-1 inh: tim23-1 yeast growth inhibition; S. cerevisiae tim23-1 growth, BacTiter-Glo luminescence, 24 h; inhibition, % at 20 µM; 330,000 tested, 1.3% active; AID 463212;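 active = growth inhibition of the mutant yeast at or above 50%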;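 note: temperature-sensitive mutant grown at 25 °C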
PfHsp90 yeast 2: growth inhibition of yeast expressing Plasmodium Hsp90; S. cerevisiae expressing PfHsp90, BacTiter-Glo ATP, 48 h; yeast lacking PDR1 and PDR3 efflux regulators; inhibition, % at 9.4 µM; 310,000 tested, 0.32% active;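 active = every replicate shows inhibition above about 80%, whatever the replicate mean, limit read from the data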
NALP3 yeast inh: inhibitors of NALP3 inflammasome in yeast; Yeast reconstituted NLRP3/ASC/caspase-1, beta-gal luminescence, 24 h; inhibition, % at 10 µM; 330,000 tested, 0.39% active;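 active = inhibition of 50% or more; inactive = inhibition below 50%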
tim10-1 inh: inhibits growth of tim10-1 mutant yeast; S. cerevisiae tim10-1 ts strain growth, BacTiter-Glo, 24 h; inhibition, % at 20 µM; 330,000 tested, 2.2% active; AID 463190;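 active = inhibition of at least 40%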;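 note: mutant grown at 25 °C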
tim10-1 conf: confirmation of tim10-1 mutant yeast growth inhibitors | shares compounds with tim10-1 inh | S. cerevisiae tim10-1 ts strain growth, BacTiter-Glo, 24 h | inhibition, % at 20 µM | 7,400 tested, 56% active;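 active = inhibition of yeast growth at or above a set limit in either of two repeat tests at 20 µM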;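 note: tim10-1 mutant grown at permissive 25 °C to find synthetic lethal compounds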
tim10 confirm: confirmation of TIM10 yeast growth inhibitors | S. cerevisiae tim10 strain growth, BacTiter-Glo luminescence, 24 h | inhibition, % at 10 µM | AID 463215 | shares compounds with TIM10 inh | 4,600 tested, 63% active;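 active = inhibition of yeast growth at or above a set limit in either of two replicates at 10 µM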; note: this counterscreen used the strain with wild-type TIM10
tim23-1 conf: confirmation of tim23-1 mutant yeast growth inhibitors; shares compounds with tim23-1 inh; S. cerevisiae tim23-1 growth, BacTiter-Glo luminescence, 24 h; inhibition, % at 20 µM; 4,400 tested, 83% active;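 active = inhibition above about 39% in either of two replicate wells at 20 µM, limit read from the data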;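 note: temperature-sensitive tim23-1 mutant grown at 25 °C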
A number is an active result; - = inactive; . = no result shown. Only some compounds are listed: those with a hit (about 4.6% of all), similar ones and a draw of the others.

SMILES | SKKanGAS inh | TIM10 inh | tim23-1 inh | PfHsp90 yeast 2 | NALP3 yeast inh | tim10-1 inh | tim10-1 conf | tim23-1 conf | others
CCC(=O)N1CCc2cc(S(=O)(=O)N3CCN(c4ccccc4Cl)CC3)ccc21 | - | - | - | - | - | - | . | .
O=C(Nc1ccccc1O)c1ccccc1O | - | - | - | - | - | - | . | .
Nc1c(C(=O)c2ccccc2)oc2ccccc12 | - | - | - | - | - | - | . | .
O=C(Nc1ccccc1)C1=C[C@@H](c2ccc(Br)cc2)C[C@@H](OCCCCO)O1 | - | - | 55 | - | - | 43 | 45 | 54
COC(=O)c1ccccc1NC1=C/C(=N\S(=O)(=O)c2cccs2)c2ccccc2C1=O | - | 41.0 | 55.8 | - | - | 45.6 | 41.1 | 39.8 | tim10 confirm=-
O=C1OC(c2ccc(F)cc2)=N/C1=C\C=C/c1ccccc1 | - | - | 76 | - | - | 50 | 40 | -
Cc1cc(Nc2ccc(F)c(F)c2)nc(-c2ccccc2O)n1 | - | - | - | - | - | - | . | .
Cc1cccc(-c2ccc3ncnc(NCc4cccs4)c3c2)c1 | . | - | - | - | - | - | . | .
CC(C)C[C@H](NC(=O)c1nc[nH]c1C(=O)NCC(=O)OCc1ccccc1)C(=O)OCc1ccccc1 | - | - | - | - | - | - | . | .
C=CCn1c(O)c(N=NC(=O)OCC)c2ccccc21 | - | - | - | - | - | - | . | .
c1ccc(-c2cncnc2)cc1 | . | - | - | - | - | - | . | .
COc1ccc2sc3ccccc3c(=O)c2c1OC | - | 52 | 58 | - | - | 41 | 57 | 64 | tim10 confirm=50
Cc1ccc2c(c1)c(C1=c3ccccc3=NC1=O)c(O)n2C | - | 41 | 52 | - | - | 50 | 33 | 64 | tim10 confirm=50
O=Cc1ccc(O)c2ncccc12 | - | 54 | 71 | 124 | - | 44 | - | 72 | tim10 confirm=75
O=C(COc1ccccc1)Nc1c2c(nn1-c1ccc(F)cc1)CS(=O)(=O)C2 | - | - | - | - | - | - | . | .
CN(C)c1ccc(/C=C/C(=O)c2c(O)c3ccccc3oc2=O)cc1 | - | - | - | - | - | - | . | .
CCOC(=O)CNC(=O)COc1coc(CN2CCN(Cc3ccccc3)CC2)cc1=O | - | - | - | - | - | - | . | .
Nc1ccc(N=Nc2ccccc2)c2ccccc12 | 86.1 | 65.2 | 80.0 | - | - | 49.2 | 38.6 | - | tim10 confirm=75.4
C=CCSc1n[nH]c(-c2ccc(OCCCC)cc2)n1 | - | 56 | 72 | . | - | 41 | - | 67 | tim10 confirm=48
COc1ccc(N2CCN(C(CNC(=O)CC(C)(C)C)c3ccc4c(c3)OCO4)CC2)cc1 (stereo not given) | - | - | - | - | - | - | . | .
CC1CCc2nc(NC(=O)CN3CCN(c4ccc(F)cc4)CC3)sc2C1 (stereo not given) | - | - | 55 | - | - | 51 | - | -
Oc1c(Cl)cc(Cl)cc1/C=N/NC(=S)NC1CC2C=CC1C2 (stereo not given) | 111 | - | 57 | - | - | 48 | 50 | 72
Fc1ccc(Nc2nnc(C(F)(F)F)s2)cc1Cl | - | 56 | 77 | - | - | 69 | 84 | 85 | tim10 confirm=42
O=C(CN1CCN(S(=O)(=O)c2ccc3ccccc3c2)CC1)Nc1ccc2c(c1)CCC2 | - | 53.3 | - | - | - | 43.6 | 45.6 | . | tim10 confirm=-
CN(C)c1ccccc1C(=O)N1CCC(n2nccc2NC(=O)C2CC2)CC1 | - | - | - | - | - | - | . | .
SMILES | SKKanGAS inh | TIM10 inh | tim23-1 inh | PfHsp90 yeast 2 | NALP3 yeast inh | tim10-1 inh | tim10-1 conf | tim23-1 conf | others
COc1ccc(NC(=O)CSc2nc3c(sc4ccccc43)c(=O)n2CCCN2CCCC2)cc1 | - | - | - | - | - | - | . | .
COc1cccc(/C=C/C(=O)OCC(=O)c2c(N)n(C)c(=O)n(C)c2=O)c1 | . | - | - | - | - | - | . | .
COc1ccc(C(=O)CSc2nnc(CN3CCCC3)n2-c2ccc(F)cc2)c(OC)c1 | - | - | - | - | - | - | . | .
CC1C/C(=C/c2ccco2)C(=O)/C(=C/c2ccco2)C1 (stereo not given) | - | - | 54 | . | - | 54 | 32 | 43
CC(C)c1ccc(C(CC(=O)O)NC(=O)c2cccs2)cc1 (stereo not given) | - | - | - | - | - | - | . | .
CCOC(=O)Oc1ccc2c(=O)c(Oc3cccc(C)c3)coc2c1 | - | 41 | 55 | . | - | 56 | 48 | 59 | tim10 confirm=41
O=C(O)C1CCCCC1C(=O)NCc1ccc(Cl)c(Cl)c1 (stereo not given) | - | - | - | - | - | - | . | .
COc1cc(-c2cc(=O)c3c(O)c(OC)c(OC)c(O)c3o2)ccc1O | - | - | - | - | - | - | . | .
COC(=O)/C(=C\c1ccc([N+](=O)[O-])o1)NC(=O)c1ccccc1 | - | 43.6 | - | - | - | 45.0 | 40.1 | . | tim10 confirm=31.8
COc1ccccc1-c1cc(C(=O)N/N=C/c2ccc(C)s2)c2ccccc2n1 | - | - | 61 | - | - | 42 | - | 65
CCOC(=O)c1ccccc1NC(=O)CSc1nnnn1C1CCCCC1 | - | - | 53 | . | - | 43 | - | -
Cn1c(NC(=O)/C=C\c2ccccc2)cc(=O)n(C)c1=O | - | - | - | - | - | - | . | .
O=C(c1ccc(OC2CCN(Cc3ccccn3)CC2)cc1)N1CCCC(O)C1 (stereo not given) | - | - | - | - | - | - | . | .
COc1cccc(C2CC(c3ccccc3Cl)Nc3ncnn32)c1 (stereo not given) | . | . | . | - | . | . | . | .
CC1(C)CC(=O)N(c2cc(Cl)ccc2Cl)C(=O)C1 | - | - | - | - | - | - | . | .
COc1ccc(N=Cc2cc(Cc3ccccc3Cl)cc([N+](=O)[O-])c2O)cc1OC | - | 60 | 80 | 111 | - | - | . | - | tim10 confirm=48
COc1c(O)c(O)c2oc(-c3ccccc3)cc(=O)c2c1OC | - | 40 | 59 | - | - | 50 | 33 | 56 | tim10 confirm=31
CNC(=S)Nc1ccc(C23CC4CC(CC(C4)C2)C3)cc1 | - | 50 | 63 | - | - | 62 | 48 | 79 | tim10 confirm=39
O=C(COc1ccc2ccccc2c1)Nc1ccc(S(=O)(=O)N2CCCCCC2)cc1 | - | 45.7 | - | - | - | 41.4 | 36.7 | . | tim10 confirm=-
Cc1nnnn1/C(=C\c1ccccc1)C(=O)OCC(=O)NC1CCCCC1 | - | 41 | 54 | - | - | 47 | 35 | 47 | tim10 confirm=50
C/C(=N\NC(=O)COc1cc(C)cc(C)c1)c1cccc(NC(=O)C2CCC2)c1 | - | - | - | - | - | - | . | .

High-throughput results (PubChem BioAssay)
